Bioassay records from PubChem BioAssay.
Fam108B inh: Fam108B inhibition, counter-screen for RBBP9 inhibitors; AID 1947; recombinant Fam108B, FP-Rh probe fluorescence polarization; inhibition, % at 9.51 µM; 300,000 compounds, 0.33% hits;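 active = inhibition above the screen mean inhibition plus 3 SD, computed separately per campaign, cut at about 18% in these data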;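 also: inhibitors lower polarization as less probe binds the enzyme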
TCR-CD3 inh: blocks the human TCR-CD3 interaction | TAMRA-labeled TCR probe fluorescence, biochemical | AID 651800 | inhibition, % at 9.4 µM | 360,000 compounds, 0.37% hits; in the data active = inhibition above about 19%;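 also: recombinant mutant TCR 2C K166C tagged with TAMRA read by polarization; 0% = receptor in buffer alone and 100% = receptor with positive control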
PRMT1 FP inh: inhibitors of human PRMT1; 370,000 compounds, 1.3% hits; inhibition, % at 2.79 µM; recombinant PRMT1, activity-based probe fluorescence polarization;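 active = inhibition above about 21% made by adding two undisclosed values, limit read from the data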
Target sequence (Q99873 whole entry, looked up): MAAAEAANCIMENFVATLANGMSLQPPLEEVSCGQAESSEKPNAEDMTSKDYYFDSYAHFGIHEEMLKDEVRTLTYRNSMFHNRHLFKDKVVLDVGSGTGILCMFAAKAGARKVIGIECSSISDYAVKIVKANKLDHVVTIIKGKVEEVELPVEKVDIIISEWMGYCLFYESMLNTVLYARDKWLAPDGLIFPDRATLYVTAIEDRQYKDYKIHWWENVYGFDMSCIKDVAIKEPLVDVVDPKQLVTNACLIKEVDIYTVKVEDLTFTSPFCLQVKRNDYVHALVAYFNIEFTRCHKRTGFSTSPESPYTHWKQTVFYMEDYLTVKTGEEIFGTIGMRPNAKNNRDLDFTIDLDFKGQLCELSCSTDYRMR
PAD4 inh: PAD4 (human) enzyme inhibition. Q9UM07. recombinant PAD4, RCA probe fluorescence polarization. inhibition, % at 6.36 µM. 330,000 compounds, 0.41% hits. AID 485272;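 active = percent inhibition above a cutoff equal to the mean of all tested compounds plus 3 SD, cut at about 15% in these data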;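 also: 0% = PAD4 with RCA probe and DMSO and 100% = probe without PAD4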
PME-1 inh: blocks human protein phosphatase methylesterase 1; recombinant PME-1, FP-Rh probe fluorescence polarization; Q9Y570; 320,000 compounds, 0.53% hits; inhibition, % at 5.9 µM;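 active = inhibition above the campaign mean of all compounds plus 3 SD, cut at about 26% in these data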;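 also: competitive labeling of PME-1 active site by serine hydrolase directed probe; 0% = PME-1 with DMSO and 100% = wells lacking PME-1 enzyme; inhibitors block probe labeling so polarization falls and inhibition rises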
Target sequence (Q9Y570 whole entry, looked up): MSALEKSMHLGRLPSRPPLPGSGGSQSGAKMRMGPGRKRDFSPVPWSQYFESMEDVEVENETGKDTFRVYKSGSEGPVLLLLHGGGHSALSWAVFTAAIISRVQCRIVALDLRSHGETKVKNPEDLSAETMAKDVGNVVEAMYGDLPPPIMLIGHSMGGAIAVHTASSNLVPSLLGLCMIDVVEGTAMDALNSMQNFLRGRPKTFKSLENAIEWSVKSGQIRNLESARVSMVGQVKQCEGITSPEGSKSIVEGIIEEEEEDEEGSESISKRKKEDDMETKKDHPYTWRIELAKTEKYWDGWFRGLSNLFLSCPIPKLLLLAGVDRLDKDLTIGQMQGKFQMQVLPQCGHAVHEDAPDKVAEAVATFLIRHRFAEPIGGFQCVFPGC
SIAE primary: human SIAE inhibition, primary screen; inhibition, % at 9.66 µM; 370,000 compounds, 0.69% hits; Q9HAT2; SIAE FP-Rh probe binding, fluorescence polarization;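 active = inhibition above a cutoff: mean of compounds within the control limits plus 3 SD of those, cut at about 17% in these data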;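 also: 0% = plate median of compound wells and 100% = probe without SIAE protein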
Active calls of the source: *; nt = no result given; ! = not active in a repeat. This is a sample that favours compounds with a hit; in the whole collection about 2.6% have one here.

SMILES | Fam108B inh | TCR-CD3 inh | PRMT1 FP inh | PAD4 inh | PME-1 inh | SIAE primary
CCCCNC(=O)C[C@H]1C[C@@]2(C(=O)OC)C(=C[C@H](COCc3ccccc3)O[C@@H]2C)N(Cc2cccc3ccccc23)C1=O | nt | nt | -1.5 | nt | nt | 1.0
Cc1ccc(/C=C/C(=O)NCc2cccs2)cc1 | 0.4 | 6.8 | -3.6 | 0.1 | 2.1 | -9.7
OCCNc1nc(Nc2ccc(Br)cc2)nc2ccccc12 | 17.0 | -2.3 | -0.8 | -7.5 | -131.4 | 18.5*
Brc1ccc(C2=CC(c3cccs3)n3ncnc3N2)cc1 (stereo not given) | -6.8 | 4.8 | 94.7* | -10.3 | -18.7 | -17.5
CCC(C)N(c1nc(C)nc2c1nnn2Cc1ccccc1)C(C)CC (stereo not given) | nt | nt | -3.0 | nt | nt | 1.6
O=C(NCCc1ccccc1)C(c1cccs1)N(C(=O)c1csnn1)C1CC1 (stereo not given) | -2.7 | 5.7 | -2.2 | -2.8 | -2.0 | 17.6*
COc1ccccc1C1=NOC(Cn2c(NCCCO)nc3c2c(=O)n(C)c(=O)n3C)C1 (stereo not given) | -2.9 | 9.3 | -1.7 | 0.5 | 2.8 | 7.0
N#Cc1ccsc1NC(=O)c1ccc2ncsc2c1 | nt | -13.2 | 21.6* | nt | nt | -12.1
CC(=O)C1(C(=O)NCc2ccccc2)CC(c2ccccn2)=NO1 (stereo not given) | nt | nt | 0.4 | nt | nt | -5.7
C=CCOC(=O)C1=C(C)NC(SCC(=O)N(CC)CC)=C(C#N)C1c1ccccc1 (stereo not given) | 4.3 | 7.4 | 5.6 | -0.5 | 10.1 | 3.9
Cn1cccc1C(=O)N1CCN(S(=O)(=O)c2ccccc2F)CC1 | nt | nt | 2.7 | nt | nt | -3.7
COc1ccc(CC(C)NCC(O)c2ccc(O)c(NC=O)c2)cc1 (stereo not given) | nt | 26.6*! | 0.9 | nt | nt | 7.2
Cc1ccc(NC(=S)NNC(=O)CSc2nc3ccccc3c(=O)n2-c2ccc(Cl)cc2)cc1 | nt | nt | 0.5 | nt | nt | -1.6
CC1CCN(C2=NC(=O)N(c3ccc(Br)cc3)C(=O)C2)CC1 | nt | nt | -1.6 | nt | nt | -1.4
Oc1c(C=NCc2ccncc2)sc2ccccc12 | -3.6 | -3.6 | 62.9* | 15.6* | 2.2 | -16.8
COc1cccc(Nc2ccc(N3CCCCC3)cc2)c1OC | nt | -9.7 | 24.1* | -3.7 | 3.0 | 8.3
O=C(O)[C@H](Cc1ccccc1)NC(=O)[C@H]1O[C@@H](n2ccc(=O)[nH]c2=O)[C@H](O)[C@@H]1O | nt | 3.7 | -2.5 | nt | nt | -2.0
Cc1ccc(CNC(=O)CCS(=O)(=O)c2cc3c(cc2Br)CCN3C(=O)C2CC2)o1 | nt | nt | 1.1 | nt | nt | -0.6
Cc1nn(-c2ccccc2)c2c1C(c1ccc([N+](=O)[O-])cc1)C(C#N)=C(N)O2 (stereo not given) | 3.2 | -6.6 | 15.9 | -13.1 | 3.3 | 9.4
CCCCN(Cc1cc2cc(OC)ccc2[nH]c1=O)C(=O)c1ccco1 | 4.3 | -5.9 | 24.4* | 0.3 | 0.7 | -2.0
O=C(Nc1ccc(Cl)cc1Cl)c1cccc(N2C(=O)C=CC2=O)c1 | -24.4 | -6.3 | 88.1* | -4.6 | -18.7 | -26.1
CN(Cc1ccccc1F)C(=O)C1CCCN(c2ncccn2)C1 (stereo not given) | nt | nt | 0.1 | nt | nt | -7.1
CCCN(CCC)CCCNC(=O)c1cn(CC)c2ccc(S(=O)(=O)N3CCc4ccccc4C3)cc2c1=O | -2.0 | -2.9 | 9.2 | -0.7 | 16.0 | -6.5
Cc1oc(C)c2c(=O)ccc3c(c12)OC(N)=C(C#N)C3c1ccccc1 (stereo not given) | -0.3 | -9.3 | 22.2* | -3.6 | 3.1 | 6.4
Cc1nn(CCC(=O)NNC(=O)Nc2ccccc2)c(C)c1[N+](=O)[O-] | nt | nt | 2.5 | nt | nt | 2.0
SMILES | Fam108B inh | TCR-CD3 inh | PRMT1 FP inh | PAD4 inh | PME-1 inh | SIAE primary
CCOc1ccc2nc(SC3CC(=O)N(c4ccc(OC)cc4)C3=O)sc2c1 (stereo not given) | -7.9 | -3.8 | 7.1 | -4.3 | -6.5 | -5.7
CC(C)c1ccc(C2CC(=O)N3CN(C)CSC3=C2C#N)cc1 (stereo not given) | -3.9 | nt | nt | 0.6 | -0.7 | nt
Cc1ccc(S(=O)(=O)Nc2ccc(O)c3cccnc23)cc1 | -3.5 | -15.3 | 21.5* | 6.3 | 1.1 | -6.7
Cc1ccc(NS(=O)(=O)c2c(C(=O)N3CCOCC3)c(C)n(C)c2C)cc1C | -2.5 | -6.1 | 3.7 | 3.5 | 0.4 | 9.9
Nc1c2c(nc3ccc(Br)cc13)N(c1ccccc1)CC2 | 6.8 | 6.2 | 23.4* | -14.1 | 14.7 | -0.7
COc1ccc(-c2cc(-c3ccc(Cl)cc3)n[nH]2)c(O)c1 | 2.6 | 8.2 | -3.1 | -4.9 | 41.9* | -1.0
NS(=O)(=O)c1ccc(O)c(NC(=O)c2ccc([N+](=O)[O-])o2)c1 | 7.4 | -7.0 | 21.8* | -11.9 | -4.7 | 2.3
Cc1ccc(S(=O)(=O)c2ccccc2)cc1S | -3.0 | nt | nt | 35.9* | -6.5 | nt
COc1ccc(C(=O)OCCCN(C)C2CN(Cc3cn(Cc4cccc(F)c4)nn3)S(=O)(=O)C2)cc1OC (stereo not given) | nt | nt | 0.3 | nt | nt | 1.2
O=C1C=C(NCCN2CCOCC2)C(=O)c2cnccc21 | 12.1 | nt | nt | 41.1* | 12.0 | nt
COc1ccc(-c2cc(=O)n(-c3ccc([N+](=O)[O-])cc3)[nH]2)cc1 | 3.0 | -1.2 | 2.8 | 36.2* | 19.5 | 17.0
CSCCCNC(=O)c1cn(C(C)c2ccccc2)nn1 (stereo not given) | nt | nt | 2.8 | nt | nt | 6.2
CC1CC(=O)N(c2ccc(C(C)C)cc2)C(=O)C1 | -3.0 | 5.0 | -1.6 | -4.5 | 3.4 | 1.0
O=C(CSC1=NCCS1)Nc1cccc2ccccc12 | 5.0 | 1.3 | 20.5 | 6.7 | -0.4 | -6.2
COC(=O)c1cc(-c2cccc(C(F)(F)F)c2)c(=O)n2c1CCC2 | nt | nt | 3.3 | nt | nt | -3.2
O=C(Nc1ccc2c(c1)OCO2)NC1(C(F)(F)F)Oc2ccccc2O1 | 8.4 | -3.5 | 21.9* | -2.0 | -0.5 | 4.4
O=C(Nc1ccc(N2CCOCC2)cc1)c1ccc2ncsc2c1 | nt | -0.9 | 22.1* | 1.4 | nt | 1.7
Cc1ccc2[nH]c(=O)c(C3C(C#N)=C(N)Oc4c3ccc3cccnc43)cc2c1 (stereo not given) | 6.5 | 6.2 | 4.4 | -11.9 | 9.5 | 24.8*
Cc1ccc2c(c1)C(CS(=O)(=O)NCc1ccc(F)cc1)NC2 (stereo not given) | nt | nt | 1.6 | nt | nt | 4.1
S=c1nc(-c2csc3c2CCCC3)[nH][nH]1 | 8.5 | 3.0 | 21.7* | 0.7 | 7.0 | -4.9
COc1cccc(Nc2nc3ccccc3nc2NS(=O)(=O)c2cccs2)c1 | 6.1 | 5.2 | 2.6 | -2.0 | 20.3 | 3.9
O=S(=O)(Nc1ccc(O)c2ccccc12)c1ccc(Br)cc1 | -1.2 | nt | nt | 18.7* | 4.1 | nt
CCCCOc1ccc(C(=O)n2ccc3ccc(-c4ccc5ccn(Cc6ccc(OC)cc6)c5c4)cc32)cc1 | nt | nt | 4.1 | nt | nt | -4.8
O=C(NCc1ccco1)c1cccc2c1C(=O)c1ccc(N3CCCC3)cc1S2(=O)=O | nt | -0.3 | 37.1* | -19.9 | nt | -9.9
